Where “and” joins values, the source holds several entries; their conditions need not be identical. Equal entries are not always repeated. Among all 16,000 compounds or so, about 160 (1%) were called active. About 8% were inconclusive and are not listed. Shown is part of a subset that was picked to be rich in actives. Unmarked numbers belong to inactive results. Calls come from the whole dose curve; as a rule, active = well fitted activation curve with a large enough effect; inconclusive = small, poorly fitted or top-dose-only effect; inactive = no such curve, though single readings can be large or run the other way.
Molecular target: Rap guanine nucleotide exchange factor 3 (Homo sapiens) (UniProt O95398)
Test: Validation qHTS for agonist of cAMP-regulated guanine nucleotide exchange factor 3 (EPAC1); note: nearly all actives have a fitted effect of over 70% in size
Details: EPAC1 Rap1b BODIPY-GDP exchange, fluorescence; max response: active compounds read high, percent of cAMP control response
Description: Assay Provider (PI): Xiaodong Cheng Ph.D.
The University of Texas Medical Branch, […], TX
In multi-cellular eukaryotic organisms, the effects of cAMP are transduced by two ubiquitously-expressed intracellular cAMP receptors, the classic protein kinase A/cAMP-dependent protein kinase (PKA/cAPK) and the more recently discovered exchange protein directly activated by cAMP/cAMP-regulated guanine nucleotide exchange factor (EPAC/cAMP-GEF). Both PKA and EPAC are ubiquitously expressed in all tissues, and an increase in intracellular cAMP levels will lead to the activation of both PKA and EPAC. Therefore, careful dissections of the individual role and relative contribution of EPAC and PKA within the overall cAMP signaling in various model systems are critical for further elucidating the mechanism of cAMP signaling. To date no EPAC-specific antagonists and agonist, as well as isoform-specific agonists have been reported, and developing EPAC-specific pharmacological probes to determine the physiological functions that EPAC play in the overall cAMP-mediated signaling remains a major challenge within the research field. Furthermore, identified regulators of EPAC may lead to new mechanism-based therapeutic strategies specifically targeting the EPAC / cAMP-signaling components as EPAC has been implicated to play important roles in major human pathological conditions such as diabetes, heart disease, and cancer.
This qHTS will be used to screen the Molecular Libraries Small Molecule Repository (MLSMR) as a concentration-titration series using the NCGC unique quantitative screening (qHTS) platform to find activators for EPAC1. In addition, this assay will also be used as a counterscreen for the EPAC2 qHTS. This fluorescent based assay is developed and validated for EPAC1 that measures exchange using EPAC effector Rap1 complex with BODIPY-GDP, a GDP analog with a tethered fluorophores. Activators are identified by monitoring the change in fluorescence signal as the exchanged free BODIPY-GDP has a reduced fluorescence compared to Rap1-bound BODIPY-GDP. Increase in signal (activation) is the desired outcome for the EPAC1 agonist while no activity in this assay is desired for the EPAC2 agonist counterscreen.
[1] de Rooij, J., Zwartkruis, F. J., Verheijen, M. H., Cool, R. H., Nijman, S. M., Wittinghofer, A., and Bos, J.L. (1998) Nature 396, 474-477.
Briefly, three uL of reagents (100 nM EPAC1, 250 nM RAP1B-BODIPY-GDP, 50 uM GDP) were dispensed into a 1536-well Greiner black solid-bottom medium binding assay plate. Controls and test compounds (23 nL) were transferred to the plate via a Kalypsys pin tool equipped with a 1536-pin array. The plates were centrifuged at 1,000 rpm for 15 seconds followed by 5 minute incubation at room temperature. The assay plates were read at 5 minute intervals for 30 minutes in the ViewLux plate reader using 480nm excitation and 540nm emission filters. The results were normalized to the agonist positive control of 6.5 mM cAMP.
% is set by controls: 0 for no effect and ±100 for the full control effect.

Chain of Rap guanine nucleotide exchange factor 3 (Homo sapiens) (O95398 whole entry, looked up): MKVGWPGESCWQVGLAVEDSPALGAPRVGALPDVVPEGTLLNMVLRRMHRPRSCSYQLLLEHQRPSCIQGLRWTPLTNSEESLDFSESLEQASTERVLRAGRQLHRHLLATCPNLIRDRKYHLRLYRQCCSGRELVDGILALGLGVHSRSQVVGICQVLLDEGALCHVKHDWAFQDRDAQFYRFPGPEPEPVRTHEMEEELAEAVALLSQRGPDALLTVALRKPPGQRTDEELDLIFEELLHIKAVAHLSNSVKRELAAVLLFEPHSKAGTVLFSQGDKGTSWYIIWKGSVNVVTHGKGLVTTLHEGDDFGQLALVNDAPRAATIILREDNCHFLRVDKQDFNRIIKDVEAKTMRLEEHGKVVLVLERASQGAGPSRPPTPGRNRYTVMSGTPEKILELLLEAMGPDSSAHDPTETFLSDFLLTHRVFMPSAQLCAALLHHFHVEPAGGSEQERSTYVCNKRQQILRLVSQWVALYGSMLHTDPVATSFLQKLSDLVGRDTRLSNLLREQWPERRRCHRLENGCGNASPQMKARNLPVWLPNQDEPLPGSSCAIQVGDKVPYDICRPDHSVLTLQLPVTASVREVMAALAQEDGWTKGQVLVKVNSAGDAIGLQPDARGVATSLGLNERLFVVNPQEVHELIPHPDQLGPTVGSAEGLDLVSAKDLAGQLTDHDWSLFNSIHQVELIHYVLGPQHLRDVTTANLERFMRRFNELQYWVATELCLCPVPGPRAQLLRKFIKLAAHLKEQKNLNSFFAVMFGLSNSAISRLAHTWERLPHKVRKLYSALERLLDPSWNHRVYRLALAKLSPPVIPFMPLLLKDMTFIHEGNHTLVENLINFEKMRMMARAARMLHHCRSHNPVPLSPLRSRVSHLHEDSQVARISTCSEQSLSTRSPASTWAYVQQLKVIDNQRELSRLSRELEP

| SMILES | max response |
| --- | --- |
| CN1CC(O)c2cc(N=NC(N)=O)c(O)cc21 (stereo unspecified) | -6.9% |
| CCCCCCCC/C=C\CCCCCCCC(=O)OC[C@H](CO)OC(C)=O | -42.9% |
| O=C(O)C(O)[C@@](O)(Cc1ccc(O)cc1)C(=O)O (stereo partly specified) | 6.44% |
| Nc1nc(/C(=C/CC(=O)O)C(=O)N[C@@H]2C(=O)N3C(C(=O)O)=CCS[C@H]23)cs1 | 13.2% |
| O=C1NS(=O)(=O)c2ccccc21 | -6.7% and 22.2% |
| CC(=O)Nc1cc(C(=O)N2CCc3c(Cl)cccc3C2)cc2ncn(CCc3ccccn3)c12 | 1.17% |
| COc1ccccc1-c1nc(NCc2cccs2)c2ccccc2n1 | -19.8% |
| CC(=O)N1CCC2(CCCN(c3ncccn3)C2)CC1 | -18.4% |
| O=C(c1cc(C(F)(F)F)cc(C(F)(F)F)c1)N1CCC2(CCCN(c3ccccn3)C2)CC1 | -45% |
| O=C(c1cc(C(F)(F)F)cc(C(F)(F)F)c1)N1CCC2(CCCN(Cc3ccncc3)C2)CC1 | -115% |
| O=S1(=O)CCOC[C@H](Cc2ccccc2)N1Cc1ccccc1Br | 21.5% |
| Cc1cn(C2OC[C@@H](O)[C@@H]2CO)c(=O)[nH]c1=O (stereo partly specified) | -10% |
| CCc1nc2cc(C(=O)NCC3CCS(=O)(=O)C3)cc(NC(=O)c3ccccc3OC)c2n1C (stereo unspecified) | -13.5% |
| C[C@H]1C[C@H]2[C@@H]3CCC4=CC(=O)C=C[C@]4(C)[C@@H]3C(=O)C[C@]2(C)[C@@]1(O)C(=O)CO | 0.445% |
| CC1(C)[C@@H]2CC[C@@]1(C)[C@H](OC(=O)CSC#N)C2 | -10.5% |
| CC1(C)S[C@@H]2[C@H](N=CN3CCCCCC3)C(=O)N2[C@H]1C(=O)O | -11.7% |
| O=c1c(CCc2ccccc2)nc2cncnc2n1C1CC1 | 26% |
| C=C1C(=CC=C2CCC[C@]3(C)[C@@H]([C@H](C)C=C[C@H](C)C(C)C)CC[C@@H]23)C[C@@H](O)C[C@@H]1O | -167% |
| O=c1c(O)c(-c2ccc(O)cc2)oc2ccccc12 | -32.1% |
| C=C1C(=C/C=C2\CCC[C@]3(C)[C@@H]([C@H](C)CCCC(C)(C)O)CC[C@@H]23)C[C@@H](O)C[C@@H]1O | -16.6% |
| Cn1c(=O)c(CCc2ccccc2)nc2cnc(Nc3ccccc3)nc21 | -11% |

| SMILES | max response |
| --- | --- |
| CC(=O)Nc1ccccc1-c1nc(CNC(=O)c2ccc(Cl)cc2)c(C)o1 | -0.968% |
| CC(Oc1ccccc1)C(=O)N[C@@H]1C(=O)N2[C@@H]1SC(C)(C)[C@@H]2C(=O)O (stereo partly specified) | -0.674% |
| COC(=O)[C@@H]1C[C@H](NC(=O)c2ccccc2C(F)(F)F)CN1Cc1cccc(O)c1 | -10.1% |
| CN(C)c1ccc(/C=C/c2c3ccccc3nc3ccccc23)cc1 | 23.9% |
| O=C(c1ccco1)N1CCC[C@@]2(CCN(c3ccccc3)C2)C1 | -31.3% |
| Clc1ccccc1-c1cc(NCCN2CCOCC2)ncn1 | -6.13% |
| O=C(OCCN1CCOCC1)C1(c2ccccc2)CCCCC1 | 0.319% and -0.482% and -4.96% |
| Cc1cccc(CN2Cc3cccc4c3[C@H](C=CC4)CC2=S)c1 | 29.3% |
| COc1ccc(CN2CCOc3c(cc(-c4ncc(C(F)(F)F)cc4Cl)cc3OCC3CCCO3)C2)c(O)c1 (stereo unspecified) | -26% |
| C[C@@H]1CN(Cc2ccc3c(c2)CN(Cc2ccc(Oc4ncccn4)cc2)CCO3)C[C@H](C)O1 | -1.6% |
| Cc1noc(C)c1-c1nc(Nc2ccccc2)c2ccccc2n1 | -34.4% |
| N[C@H](C(=O)O)c1ccc(C(=O)O)c(O)c1 | -1.36% and -12.7% |
| CCNCCCNCCCNCCCNCC | -1.46% |
| O=c1c(-c2ccc(F)cc2)nc2cnc(N3CCOCC3)nc2n1-c1ccccc1 | -86.9% |
| O=C(O)CCc1cccnc1 | -31.6% |
| COc1cc2c(cc1OC)[C@@H](Cc1cc(OC)c(OC)c(OC)c1)[N+](C)(CCCOC(=O)CC/C=C/CCC(=O)OCCC[N+]1(C)CCc3cc(OC)c(OC)cc3[C@H]1Cc1cc(OC)c(OC)c(OC)c1)CC2 (stereo partly specified) | -11.5% and 6.58% |
| O=C(c1ccco1)N1CCC[C@@]2(CCN(Cc3nccs3)C2)C1 | -63.4% |
| CCOC(=O)N1CCC(N2CCOc3ccc(CN4CCC(O)(c5cccnc5)CC4)cc3C2)CC1 | -5.78% |
| COC(=O)N1CCC[C@@]2(CCN(C(=O)NC(C)C)C2)C1 | -60.9% |
| CCC1CN(CCNC(=O)c2cccnc2C)Cc2cc(OC)ccc2O1 (stereo unspecified) | 1.97% |

From PubChem BioAssay AID1645883 (National Center for Advancing Translational Sciences (NCATS), 2021)
